miR-122 inh = activators of miR-122 sensor in Huh7 cells; Huh7 psiCHECK-miR122 Renilla luciferase sensor, 48 h; activation, % at 12.5 µM; hit rate 0.14% among 340,000; AID 623901;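 active = mean activation of 30% or more, with every replicate also reaching 30%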;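 also: higher luciferase signal means stronger suppression of miR-122 activity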
Large screens that a line does not name were inactive. Shown is part of a subset that was picked to be rich in hits.

CCCNC(=O)N(C)C[C@H]1Oc2cc(C#CC(C)C)ccc2S(=O)(=O)N([C@H](C)CO)C[C@@H]1C	none
CN1C(=O)c2cc(NC(=O)c3ccc(C(F)(F)F)cc3)ccc2OC[C@@H]2O[C@H](CC(=O)NCc3ccc4c(c3)OCO4)CC[C@@H]21	miR-122 inh 33.3
CCCN(C)C[C@H]1Oc2cc(C#CC(C)C)ccc2S(=O)(=O)N([C@@H](C)CO)C[C@H]1C	none
CCCNC(=O)C[C@@H]1CC[C@@H]2[C@H](COc3ccc(NS(=O)(=O)c4ccccc4C)cc3C(=O)N2C)O1	miR-122 inh 67
COc1cccc(-c2cnc3c(c2)C(=O)N([C@H](C)CO)C[C@@H](C)[C@H](CN(C)Cc2cccnc2)O3)c1	none
C[C@H](CO)N1C[C@H](C)[C@H](CN(C)CC2CCOCC2)Oc2ncc(C#CCc3ccccc3)cc2C1=O	none
C[C@H]1CN([C@@H](C)CO)C(=O)c2cc(C#Cc3cccnc3)cnc2O[C@H]1CN(C)S(C)(=O)=O	none
CC(C)C#Cc1cnc2c(c1)C(=O)N([C@H](C)CO)C[C@H](C)[C@@H](CN(C)C(=O)CC1CC1)O2	none
O=C(Nc1ccc2c(c1)OCCO2)C1CCN(S(=O)(=O)c2ccccc2)CC1	none
COc1ccc(NS(=O)(=O)c2ccc(N3CCOCC3)c(NC(=O)c3cccc(F)c3)c2)cc1	none
C[C@@H]1CN([C@@H](C)CO)C(=O)c2cc(N(C)C)ccc2O[C@@H]1CN(C)C(=O)Nc1ccc(F)cc1	none
COc1ccc(S(=O)(=O)N(C)C[C@H]2Oc3ccc(NC(=O)Nc4ccc(C(F)(F)F)cc4)cc3C(=O)N([C@@H](C)CO)C[C@H]2C)cc1	none
COc1ccc(NS(=O)(=O)c2ccc(N3CCOCC3)c(NC(=O)c3ccc(F)cc3)c2)cc1	none
C[C@@H]1CN([C@@H](C)CO)C(=O)c2cc(C#CC3(O)CCCC3)cnc2O[C@H]1CN(C)S(=O)(=O)c1ccccc1	none
COc1ccccc1NC(=O)N(C)C[C@H]1Oc2ncc(C#CCC(C)C)cc2C(=O)N([C@H](C)CO)C[C@H]1C	none
CO[C@H]1CN(C)C(=O)c2cc(NC(=O)Nc3ccc(Cl)c(Cl)c3)ccc2OC[C@H](C)NC[C@H]1C	miR-122 inh 50.9
O=C(NC[C@@H]1[C@H](c2ccccc2)[C@@H](CO)N1C(=O)C1CC1)NC1CCCC1	none
C[C@H](O)C#Cc1ccc2c(c1)O[C@H](CN(C)CC1CCOCC1)[C@@H](C)CN([C@H](C)CO)S2(=O)=O	none
COC(=O)C[C@@H]1CC[C@@H]2[C@@H](COc3ccc(NS(=O)(=O)c4ccccc4F)cc3C(=O)N2C)O1	miR-122 inh 42
O=C(COc1ccc(S(=O)(=O)NC2CCCCC2)cc1)Nc1ccc2c(c1)OCCO2	none
CC(=O)N(C)C[C@H]1Oc2cc(C#C[C@@H](C)O)ccc2S(=O)(=O)N([C@@H](C)CO)C[C@@H]1C	none
CCCC(=O)Nc1ccc2c(c1)C(=O)N(C)C[C@H](OC)[C@@H](C)CN[C@@H](C)CO2	none
COCC#Cc1ccc2c(c1)O[C@@H](CN(C)C(=O)C1CCCCC1)[C@H](C)CN([C@H](C)CO)S2(=O)=O	none
Cc1ccc(-c2cnc3c(c2)C(=O)N([C@H](C)CO)C[C@@H](C)[C@@H](CN(C)C(=O)c2ccncc2)O3)cc1	none
CCC(=O)Nc1ccc2c(c1)OC[C@H](C)N(Cc1ccccc1F)C[C@@H](C)[C@H](OC)CN(C)C2=O	none
CCS(=O)(=O)Nc1ccc2c(c1)C(=O)N(C)C[C@H](OC)[C@H](C)CN[C@@H](C)CO2	none
NC(Cc1ccc(C(F)(F)F)cc1)c1csc(Nc2nncc3ccccc23)n1 (centres undefined)	miR-122 inh 33.6
CCC(=O)Nc1ccc2c(c1)OC[C@@H](C)N(C(=O)CN1CCOCC1)C[C@@H](C)[C@@H](OC)CN(C)C2=O	none
C[C@@H]1CN([C@@H](C)CO)C(=O)c2cc(C#C[C@@H](C)O)cnc2O[C@H]1CN(C)Cc1cncnc1	none
CCC(=O)Nc1ccc2c(c1)C(=O)N(C)C[C@@H](OC)[C@@H](C)CN(C(C)=O)[C@@H](C)CO2	none
C[C@@H]1CN([C@H](C)CO)C(=O)c2cccc(N(C)C)c2O[C@H]1CN(C)C(=O)Nc1ccccc1	none
COc1cccc(-c2cnc3c(c2)C(=O)N([C@H](C)CO)C[C@H](C)[C@@H](CN(C)CC2CCOCC2)O3)c1	none
C[C@@H]1CN([C@@H](C)CO)S(=O)(=O)c2ccc(Br)cc2O[C@@H]1CN(C)S(C)(=O)=O	none
C[C@@H]1CN([C@H](C)CO)C(=O)c2cc(-c3cncnc3)cnc2O[C@@H]1CN(C)Cc1cncnc1	none
C[C@@H]1CN([C@H](C)CO)C(=O)c2cc(-c3cccnc3)cnc2O[C@@H]1CN(C)C(=O)C1CC1	none
CCCC(=O)Nc1ccc2c(c1)C(=O)N(C)C[C@@H](OC)[C@@H](C)CN[C@@H](C)CO2	none
C[C@H](CO)N1C[C@H](C)[C@H](CN(C)S(=O)(=O)c2ccc(Cl)cc2)Oc2ccc(NC(=O)Nc3ccc(C(F)(F)F)cc3)cc2CC1=O	none
CN(C)c1ccc(/C=C/c2ccc3ccccc3[n+]2C)cc1	miR-122 inh 49
OC(c1cc(C(F)(F)F)nc2c(Cl)cc(Cl)cc12)C1CCCCN1 (centres undefined)	miR-122 inh 41

Bioassay records from PubChem.
